# Experimental data from the supplement of paper PMC8728848.
# About 410 targets per protein were measured; listed, in parts, are those with the strongest signals and a random draw of the rest.
# How the values were obtained:
# Assay in all cases: glycan array binding signal (z-score within array); higher = stronger binding
# Details in all cases: glycan notation: IUPAC condensed, linker removed
# [1] = molecular target: Fuc(a1-2)Gal(b1-4)GlcNAc(b1-3)[Fuc(a1-2)Gal(b1-4)GlcNAc(b1-6)]GalNAc
# Outline: (§1)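 Negative Z-scores can be read as non-binding. The Z-score is calculated within each array and then averaged across arrays of one protein sequence at different concentrations or buffers and across linkers. Arrays, 3228 in all, were curated from the Consortium for Functional Glycomics database and kept only where the protein sequence was available.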
# [2] = molecular target: Fuc(a1-2)Gal(b1-4)[Fuc(a1-3)]GlcNAc(b1-3)Gal(b1-4)[Fuc(a1-3)]GlcNAc(b1-3)Gal(b1-4)[Fuc(a1-3)]GlcNAc
# Outline: as §1
# [3] = molecular target: Fuc(a1-2)[Gal(a1-3)]Gal(b1-4)[Fuc(a1-3)]GlcNAc
# Outline: as §1
# [4] = molecular target: Fuc(a1-2)[GalNAc(a1-3)]Gal(b1-3)GlcNAc(b1-3)GalNAc
# Outline: as §1
# [5] = molecular target: Fuc(a1-2)[GalNAc(a1-3)]Gal(b1-4)Glc
# Outline: as §1
# [6] = molecular target: Fuc(a1-2)[GalNAc(a1-3)]Gal(b1-4)GlcNAc(b1-3)[Fuc(a1-2)[GalNAc(a1-3)]Gal(b1-4)GlcNAc(b1-6)]GalNAc
# Outline: as §1
# [7] = molecular target: Fuc(a1-3)[Gal(b1-4)]Glc6S
# Outline: as §1
# [8] = molecular target: Fuc(a1-3)[Gal3S(b1-4)]GlcNAc
# Outline: as §1
# [9] = molecular target: Fuc(a1-3)[GalNAc(b1-4)]GlcNAc6S
# Outline: as §1
# Gal(a1-3)Gal(b1-4)Glc = molecular target: Gal(a1-3)Gal(b1-4)Glc
# Outline: as §1
# [10] = molecular target: Gal(a1-3)Gal(b1-4)GlcNAc(b1-6)GalNAc
# Outline: as §1
# [11] = molecular target: Gal(a1-3)[Gal(a1-4)]Gal(b1-4)GlcNAc
# Outline: as §1
# [12] = molecular target: Gal(b1-3)GalNAc(b1-4)Gal(b1-4)Glc
# Outline: as §1
# [13] = molecular target: Gal(b1-3)GlcNAc(b1-2)Man(a1-3)[GlcNAc(b1-4)][Gal(b1-3)GlcNAc(b1-2)Man(a1-6)]Man(b1-4)GlcNAc(b1-4)GlcNAc
# Outline: as §1
# [14] = molecular target: Gal(b1-3)[Fuc(a1-4)]GlcNAc(b1-3)Gal(b1-4)[Fuc(a1-3)]GlcNAc
# Outline: as §1
# [15] = molecular target: Gal(b1-4)GalNAc(a1-3)[Fuc(a1-2)]Gal(b1-4)GlcNAc
# Outline: as §1
# Gal(b1-4)Glc6S = molecular target: Gal(b1-4)Glc6S
# Outline: as §1
# [16] = molecular target: Gal(b1-4)GlcNAc(b1-2)Man(a1-6)[Man(a1-3)]Man(b1-4)GlcNAc(b1-4)GlcNAc
# Outline: as §1
# [17] = molecular target: Gal(b1-4)GlcNAc(b1-2)[Gal(b1-4)GlcNAc(b1-6)]Man(a1-6)[Gal(b1-4)GlcNAc(b1-2)Man(a1-3)]Man(b1-4)GlcNAc(b1-4)[Fuc(a1-6)]GlcNAc
# Outline: as §1
# [18] = molecular target: Gal(b1-4)GlcNAc(b1-2)[Gal(b1-4)GlcNAc(b1-6)]Man(a1-6)[GlcNAc(b1-4)][Gal(b1-4)GlcNAc(b1-2)Man(a1-3)]Man(b1-4)GlcNAc(b1-4)GlcNAc
# Outline: as §1
# [19] = molecular target: Gal(b1-4)GlcNAc(b1-3)Gal(b1-4)GlcNAc(b1-3)Gal(b1-4)GlcNAc(b1-3)Gal(b1-4)GlcNAc(b1-2)[Gal(b1-4)GlcNAc(b1-3)Gal(b1-4)GlcNAc(b1-3)Gal(b1-4)GlcNAc(b1-3)Gal(b1-4)GlcNAc(b1-6)]Man(a1-6)[Gal(b1-4)GlcNAc(b1-3)Gal(b1-4)GlcNAc(b1-3)Gal(b1-4)GlcNAc(b1-3)Gal(b1-4)GlcNAc(b1-2)Man(a1-3)]Man(b1-4)GlcNAc(b1-4)[Fuc(a1-6)]GlcNAc
# Outline: as §1
# [20] = molecular target: Gal3S(b1-4)[Fuc(a1-3)]GlcNAc6S
# Outline: as §1
# Gal3S6S(b1-4)GlcNAc6S = molecular target: Gal3S6S(b1-4)GlcNAc6S
# Outline: as §1
# Gal4S(b1-4)GlcNAc = molecular target: Gal4S(b1-4)GlcNAc
# Outline: as §1
# Gal4S6S(b1-4)GlcNAc = molecular target: Gal4S6S(b1-4)GlcNAc
# Outline: as §1
# Gal6S(b1-3)GlcNAc6S = molecular target: Gal6S(b1-3)GlcNAc6S
# Outline: as §1
# GalNAc(b1-4)GlcNAc = molecular target: GalNAc(b1-4)GlcNAc
# Outline: as §1
# GalNAc(b1-4)GlcNAc6S = molecular target: GalNAc(b1-4)GlcNAc6S
# Outline: as §1
# GalNAc6S(b1-4)GlcNAc = molecular target: GalNAc6S(b1-4)GlcNAc
# Outline: as §1
# [21] = molecular target: GlcNAc(b1-2)Man(a1-3)[GlcNAc(b1-2)Man(a1-6)]Man(b1-4)GlcNAc(b1-4)GlcNAc
# Outline: as §1
# [22] = molecular target: GlcNAc(b1-2)[GlcNAc(b1-6)]Man(a1-6)[GlcNAc(b1-2)Man(a1-3)]Man(b1-4)GlcNAc(b1-4)[Fuc(a1-6)]GlcNAc
# Outline: as §1
# [23] = molecular target: GlcNAc(b1-2)[GlcNAc(b1-6)]Man(a1-6)[GlcNAc(b1-4)][GlcNAc(b1-2)Man(a1-3)]Man(b1-4)GlcNAc(b1-4)GlcNAc
# Outline: as §1
# [24] = molecular target: GlcNAc(b1-4)[GlcNAc(b1-6)]GalNAc
# Outline: as §1
# GlcNAc(b1-6)GalNAc = molecular target: GlcNAc(b1-6)GalNAc
# Outline: as §1
# [25] = molecular target: GlcNAc6S(b1-3)Gal(b1-4)GlcNAc
# Outline: as §1
# [26] = molecular target: Man(a1-2)Man(a1-2)Man(a1-6)[Man(a1-3)]Man
# Outline: as §1
# [27] = molecular target: Man(a1-2)Man(a1-6)[Man(a1-3)]Man(a1-6)[Man(a1-2)Man(a1-2)Man(a1-3)]Man
# Outline: as §1
# [28] = molecular target: Man(a1-3)[Man(a1-6)]Man(a1-6)[Man(a1-3)]Man(b1-4)GlcNAc(b1-4)GlcNAc
# Outline: as §1
# [29] = molecular target: Neu5Ac(a2-3)Gal(b1-3)GlcNAc(b1-6)GalNAc
# Outline: as §1
# [30] = molecular target: Neu5Ac(a2-3)Gal(b1-3)[GlcNAc(b1-6)]GalNAc
# Outline: as §1
# [31] = molecular target: Neu5Ac(a2-3)Gal(b1-4)GlcNAc(b1-3)Gal(b1-4)[Fuc(a1-3)]GlcNAc
# Outline: as §1
# [32] = molecular target: Neu5Ac(a2-3)Gal(b1-4)[Fuc(a1-3)]GlcNAc(b1-3)Gal
# Outline: as §1
# [33] = molecular target: Neu5Ac(a2-3)Gal6S(b1-4)[Fuc(a1-3)]GlcNAc
# Outline: as §1
# [34] = molecular target: Neu5Ac(a2-6)Gal(b1-4)GlcNAc(b1-2)Man(a1-3)Man(b1-4)GlcNAc(b1-4)GlcNAc
# Outline: as §1
# [35] = molecular target: Neu5Ac(a2-6)Gal(b1-4)GlcNAc(b1-6)GalNAc
# Outline: as §1
# [36] = molecular target: Neu5Ac(a2-8)Neu5Ac(a2-8)Neu5Ac
# Outline: as §1
# Neu5Gc(a2-6)GalNAc = molecular target: Neu5Gc(a2-6)GalNAc
# Outline: as §1
binder,measurement,setting,value
"AT1G73650(15) (Arabidopsis thaliana), F4HRY1 (protein) MGTVLDSHFLALTAIVTVIYQFIFFVITALFKFDQVTDFAGSTNFVILAVLTLVLKASWHFRQIVLTLLVVVWGLRLGIFLLMETRILQWGEDRRFDEQRGNIVRLIIFWTLQAVWVWTVSLPLTLVNASDGGGSLKPADVIGWTMETWVFGFLIEAAADQQKLSFKNSPENRGKWCDVGVWKYSRHPNYFGEMETLLWWGIFVAASPVLEGAEYLVIFGPLFLTLLLLFVSGIPLLEASADKKHGNSGAYRSYKKTTSPLILFPRGVYGNLPGWFKTVFLFEFPFYSRNLPQEGRLQNSKEKEVKDD",glycan array binding signal (z-score),[1],2.33
same,glycan array binding signal (z-score),[2],-0.048
same,glycan array binding signal (z-score),[3],-0.438
same,glycan array binding signal (z-score),[4],0.226
same,glycan array binding signal (z-score),[5],-0.567
same,glycan array binding signal (z-score),[6],-0.573
same,glycan array binding signal (z-score),[7],2.65
same,glycan array binding signal (z-score),[8],3.17
same,glycan array binding signal (z-score),[9],-0.217
same,glycan array binding signal (z-score),Gal(a1-3)Gal(b1-4)Glc,3.4
same,glycan array binding signal (z-score),[10],-0.542
same,glycan array binding signal (z-score),[11],3.43
same,glycan array binding signal (z-score),[12],3.21
same,glycan array binding signal (z-score),[13],-0.213
same,glycan array binding signal (z-score),[14],-0.287
same,glycan array binding signal (z-score),[15],-0.354
same,glycan array binding signal (z-score),Gal(b1-4)Glc6S,2.95
same,glycan array binding signal (z-score),[16],-0.586
same,glycan array binding signal (z-score),[17],1.65
same,glycan array binding signal (z-score),[18],-0.494
same,glycan array binding signal (z-score),[19],-0.173
same,glycan array binding signal (z-score),[20],1.88
same,glycan array binding signal (z-score),Gal3S6S(b1-4)GlcNAc6S,0.919
same,glycan array binding signal (z-score),Gal4S(b1-4)GlcNAc,-0.333
same,glycan array binding signal (z-score),Gal4S6S(b1-4)GlcNAc,-0.444
same,glycan array binding signal (z-score),Gal6S(b1-3)GlcNAc6S,-0.282
same,glycan array binding signal (z-score),GalNAc(b1-4)GlcNAc,4.01
same,glycan array binding signal (z-score),GalNAc(b1-4)GlcNAc6S,-0.402
same,glycan array binding signal (z-score),GalNAc6S(b1-4)GlcNAc,0.513
same,glycan array binding signal (z-score),[21],-0.569
same,glycan array binding signal (z-score),[22],0.047
same,glycan array binding signal (z-score),[23],-0.322
same,glycan array binding signal (z-score),[24],-0.41
same,glycan array binding signal (z-score),GlcNAc(b1-6)GalNAc,-0.154
same,glycan array binding signal (z-score),[25],-0.641
same,glycan array binding signal (z-score),[26],-0.361
same,glycan array binding signal (z-score),[27],-0.508
same,glycan array binding signal (z-score),[28],-0.566
same,glycan array binding signal (z-score),[29],3.42
same,glycan array binding signal (z-score),[30],-0.402
same,glycan array binding signal (z-score),[31],1.23
same,glycan array binding signal (z-score),[32],-0.714
same,glycan array binding signal (z-score),[33],-0.428
same,glycan array binding signal (z-score),[34],-0.274
same,glycan array binding signal (z-score),[35],7.33
same,glycan array binding signal (z-score),[36],2.92
same,glycan array binding signal (z-score),Neu5Gc(a2-6)GalNAc,3.69
